The list is not random: actives were taken first. Their share in the collection is about 2.8%.
Pol kappa inh: DNA polymerase kappa (human) inhibition | Q9UBT6 | purified Pol kappa, fluorescent DNA synthesis assay, 10 min | Potency, µM (highest dose often 107 µM), for inactives: at the highest dose activity, negative = inhibition, actives largely listed as inhibitors | 400,000 compounds, 0.53% hits | AID 588579; note: potency is the fitted concentration of half-maximal effect; % is set by controls: 0 for no effect and ±100 for the full control effect
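Activity was followed as the change in fluorescence between reads at 0 and 10 min after starting the reaction with 50 nM substrate. Beforehand, 10 nM polymerase had been preincubated with compound for 15 min at room temperature.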
PI4K2A block: PI4K2A (human) kinase inhibition. Q9BTU6. purified PI4K2A, ADP-Glo luminescence, 1 h; stronger effect = lower value. AID 1346378. activity change, negative = inhibition, % at 76.9 µM. 420,000 compounds, 0.13% hits; in the data active = activity change below about -50%; inconclusive = mostly about -30% to -49%;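 note: -100% = wells without enzyme as full effect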
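PI4K2A activity was measured by ADP-Glo luminescence: enzyme (4 ug/mL stock) and phosphatidylinositol (1.2 mM stock) in Tris pH 7.5/MgCl2/EGTA/Triton X-100 buffer were reacted with ATP (300 microM stock) for one hour at ambient temperature.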
Pol iota inh: DNA polymerase iota (human) inhibition. Q9UNA4. Pol iota fluorescent replication assay, 10 min. Potency, µM (highest dose often 115 µM), without a hit: top-dose activity, negative = inhibition, most hits filed as inhibitors. 390,000 compounds, 1% hits. AID 588590; note: potency is the fitted concentration of half-maximal effect
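Fluorescent replication assay read twice, at 0 min and 10 min after adding 50 nM (final) substrate. Enzyme (10 nM) and compounds were first incubated 15 min at room temperature; enzyme-free buffer wells were negative controls.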
PI5P4K alpha inh: blocks human PI5P4K alpha kinase activity; P48426; PI5P4Kalpha enzyme, ADP-Glo luminescence, 60 min; stronger effect = lower value; max response, %; 330,000 compounds, 1.2% hits; active = max response of -50% or lower; inconclusive = between -30% and -50%; inactive = -30% or higher; note: value at the top dose of about 77 µM; % is set by controls: 0 for no effect and ±100 for the full control effect
Target sequence (P48426 whole entry, looked up): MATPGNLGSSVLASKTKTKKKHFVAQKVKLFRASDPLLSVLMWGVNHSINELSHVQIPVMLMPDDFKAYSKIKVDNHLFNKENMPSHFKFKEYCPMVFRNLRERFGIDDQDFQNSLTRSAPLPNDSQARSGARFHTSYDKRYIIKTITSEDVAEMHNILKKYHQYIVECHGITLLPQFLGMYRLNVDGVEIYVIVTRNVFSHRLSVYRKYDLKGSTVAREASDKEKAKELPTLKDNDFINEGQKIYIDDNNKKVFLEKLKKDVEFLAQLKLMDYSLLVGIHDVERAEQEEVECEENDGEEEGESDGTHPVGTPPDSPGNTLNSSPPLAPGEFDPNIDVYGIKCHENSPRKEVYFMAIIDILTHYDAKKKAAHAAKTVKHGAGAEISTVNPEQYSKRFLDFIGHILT
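PI5P4Kalpha ADP-Glo assay; 5 microM ATP final; 60 min RT reaction; HEPES pH 7.4/EGTA/CHAPS, 5% DMSO; controls lacking substrate or enzyme; luminescent end-point.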
Pol eta inh: inhibitors of human DNA polymerase eta; 390,000 compounds, 1.2% hits; Q9Y253; AID 588591; Potency, µM (titrated, usually from 114 µM), for the others: at the top dose activity change, negative = inhibition, most hits filed as inhibitors; recombinant Pol eta, fluorescent DNA replication assay; note: potency is the fitted concentration of half-maximal effect; % is set by controls: 0 for no effect and ±100 for the full control effect
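Pol eta (10 nM) was preincubated with compounds for 15 min at room temperature, after which fluorescent replication substrate (50 nM final) was added to start the reaction. Fluorescence was read kinetically at 0 and 10 min.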
POLB inh: blocks human DNA polymerase beta activity. P06746. Pol beta primer extension/strand displacement, fluorescence kinetic. Potency, µM (titrated, usually from 114 µM), for the others: top-dose activity change, negative = inhibition, hits mostly inhibitors. 340,000 compounds, 1.3% hits. AID 485314; note: potency is the fitted concentration of half-maximal effect; % is set by controls: 0 for no effect and ±100 for the full control effect
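10 nM enzyme + cpd, 15 min RT; start with substrate 50 nM final; read 0 min and after 10 min RT. Corrected, normalized data; 4-parameter Hill curve fit.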
Starred values were filed as active, the others as inactive; ? = inconclusive; / = no result shown; [ ] = dose if it differs, or a comment. Unless noted, calls come from the whole dose curve; as a rule, active = well fitted inhibition curve with a large enough effect; inconclusive = small, poorly fitted or top-dose-only effect, or another doubt; inactive = no such curve, though single readings can be large or run the other way.

SMILES	Pol kappa inh	PI4K2A block	Pol iota inh	PI5P4K alpha inh	Pol eta inh	POLB inh
COc1cccc(-c2cnc3c(NC=O)cc(-c4cccc(NC(C)=O)c4)cn23)c1	/	-3	/	-77*	/	/
O=C1N/C(=N/O)S/C1=C/c1cccc([N+](=O)[O-])c1	-7%	1	55%	-23	-9%	-28%
Cc1nc2ccc(C(=O)Nc3cccc(OCC(=O)N(C)C)c3)cn2c1N(C)CC1CCCCC1	/	9	/	4	/	/
C1NNCC12CNNC2	-3%	/	18%	/	/	/
CCn1c(SCC(=O)Nc2nccc(C)n2)nc2ccccc21	-5%	-1	?	-6	-21%	79µM*
O=C1C(=O)c2cccnc2-c2ncccc21	/	-74*	/	-22	/	/
O=C(O)c1ccc(CNCc2ccc(Cl)cc2)s1	-10%	1	-1%	/	-11%	27%
CC1Cc2ccccc2N1S(=O)(=O)c1nnc(NC(=O)c2ccccc2)s1 (stereo not drawn)	11%	1	8%	/	-17%	0%
Cc1ccsc1C(=O)Nc1ccc(C(=O)O)cc1	0%	-74*	7%	-9	2%	82%
CC(=O)Nc1ccc(C2=NNC(=Nc3cccc(S(=O)(=O)N(C)C)c3)SC2)cc1	-4%	-28	17%	-71*	-17%	8%
Oc1cccc(O)c1O	3µM*	/	/	/	/	/
Cc1c(C(=O)O)cccc1-n1c(C)cc(/C=N/Nc2ccc([N+](=O)[O-])cn2)c1C	79µM*	-7	50µM*	?	?	25µM*
O=C(O)Cc1ccc(NC(=O)c2ccc3c(c2)C(=O)N(Cc2ccccc2)C3=O)cc1	/	0	/	1	-12%	/
COc1ccc(OC)c(NC(=O)c2c(NCc3ccc(C)o3)sc3c2CCCCC3)c1	0%[60.1 µM]	-26	28µM*	/	-21%	-5%
Cc1oc2c(cc(NS(=O)(=O)c3ccc(F)cc3)c3ccccc32)c1C(=O)O	-30%	-12	?	?	?	-16%
CC1=C(C(=O)OCc2ccccc2)C(c2ccccc2OS(=O)(=O)c2ccc([N+](=O)[O-])cc2)NC(=O)N1CCCC(=O)O (stereo not drawn)	-4%	1	-7%	-64*	-1%	/
Cc1ccccc1Nc1c(-c2ccc(Cl)s2)nc2ccccn12	-5%	/	-2%	/	/	/
Cc1cc(C)cc(N(CC(=O)NC2CC3CCC2C3)S(C)(=O)=O)c1 (stereo not drawn)	-8%	4	89µM*	-5	1%	-1%
Cc1ccccc1NC(=O)Cc1nc(COC(=O)c2ccc(S(C)(=O)=O)c([N+](=O)[O-])c2)cs1	-10%	-8	?	-22	22µM*	/
O=C(CN1C(=O)S/C(=C\c2cccs2)C1=O)Nc1ccc(O)c(C(=O)O)c1	-2%	2	8%	-58*	-16%	?
COc1cc2c(C(=O)Nc3cc(OC)c(OC)c(OC)c3)cn(C)c(=O)c2cc1OC	-18%	0	57%	/	-13%	17%
COc1ccc(/C=N/Nc2snc(SC)c2C#N)cc1OC	-22%	-54*	?	-1	-5%	?
COc1cc(/C=C2/C(=O)NN(c3ccc(Cl)cc3)C2=O)ccc1OC(=O)c1ccco1	-22%	-4	-19%	?	28µM*	?
CCn1cc(C(=O)NCCc2ccc(Cl)cc2)c(=O)c2cc(S(=O)(=O)N3CCC(C)CC3)ccc21	6%	-7	23%	/	-27%	0%
COc1ccc(-n2c(C)cc(C=O)c2C)cc1Cl	1%	-4	0%	2	-18%	2%
SMILES	Pol kappa inh	PI4K2A block	Pol iota inh	PI5P4K alpha inh	Pol eta inh	POLB inh
O=[N+]([O-])c1ccc(N=Nc2c(Cl)cc(O)cc2Cl)cc1	-10%	-28	-13%	-5	-20%	-4%
CC(=O)c1ccc(NC(=O)C2CCC(CNS(=O)(=O)c3cccs3)CC2)cc1 (stereo not drawn)	?	4	3%	/	-23%	?
C/C(=C\C(=O)c1ccccc1)Nc1ccc(O)cc1	-7%	-54*	27%	-2	-17%	8%
O=C(CSc1ncnc2ccccc12)NCc1ccco1	-7%	-16	?	-9	?	25µM*
Cc1nc(C(F)(F)F)ccc1C(=O)N1CCC1(C)C(=O)Nc1ccc2c(c1)OCO2 (stereo not drawn)	/	-1	/	-5	/	/
CS(=O)(=O)c1ccc(C(=O)OCC(=O)N2CC(=O)Nc3ccccc32)cc1[N+](=O)[O-]	-3%	/	50µM*	/	/	/
CCCc1nc2sc3ccccc3c(=O)c2c(=O)n1Cc1ccco1	?	-16	?	?	?	50µM*
COc1ccccc1C(=O)NC(=O)COC(=O)c1cnccn1	/	-7	/	-4	-2%	/
CNc1ccc(Br)cc(C(=O)/C=C/c2ccc(OC)cc2)c1=O	-17%	0	?	-25	?	28µM*
COc1cc(NC(=O)C2Cc3ccccc3CN2S(C)(=O)=O)cc(OC)c1 (stereo not drawn)	-12%	2	65%	-2	-2%	2%
O=C(N/N=C/C=C/c1ccco1)c1cccnc1	-42%	-4	32µM*	/	?	-1%
CCN(c1ccc(NC(=O)COC(=O)/C=C/c2ccco2)cc1)C(C)C	-5%	0	3%	1	-23%	/
COc1cc2nc(N(C)C)nc(N)c2cc1OC	-8%	-10	?	5	5%	45µM*
CCN(CC)CCCNC(=O)CSc1nc2nc(C)c(Cc3c(F)cccc3Cl)c(C)n2n1	14%	-5	44%	/	-12%	7%
CC(=O)c1ccc(-c2cnc3c(NC=O)cc(-c4cccc(C(=O)N(C)C)c4)cn23)cc1	/	-5	/	-59*	/	/
Cc1noc(C)c1-c1nc(N(C)C)c2ccccc2n1	1%[60.1 µM]	/	/	/	/	/
O=C(COC(=O)c1cc(=O)[nH]c2ccccc12)NCc1cccs1	-2%	3	-14%	5	-16%	5%
COc1cccc(NC(=O)Cn2nnc(C(=O)NCc3ccc4c(c3)OCO4)c2N)c1	-20%	-1	50µM*	-1	-14%	-29%

Compound activity as filed in PubChem.
